# According to PubChem BioAssay (NCATS):
# Results filed as inconclusive are left out. The source made the active and inactive calls. Unless noted, calls follow the shape of the full dose curve.
# Molecular target: Estrogen receptor (Homo sapiens) (UniProt P03372)
# Experiment: qHTS assay for small molecule antagonists of estrogen receptor alpha signaling (AID 588513; active = well fitted curve in the direction sought with a large enough effect in the signal ratio, with a control signal flat, not every such curve was filed as active; the % refers to the signal ratio; also: % is scaled to controls: 0 for no effect and ±100 for the full control effect)
# Settings: ER-alpha-UAS-bla HEK293, beta-lactamase ratio, antagonist mode; series mostly up to 76.9 µM; activity, negative = inhibition: at the top concentration
# How it was run: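 Fluorescence from CCF4 substrate after 2 h at room temperature gave reporter activity; cells had been exposed to compound and 0.5nM 17-beta-estradiol for 18 h at 37 C. Hill-equation fitting yielded IC50 and maximal response.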
# Chain of Estrogen receptor (Homo sapiens) (P03372 whole entry, looked up): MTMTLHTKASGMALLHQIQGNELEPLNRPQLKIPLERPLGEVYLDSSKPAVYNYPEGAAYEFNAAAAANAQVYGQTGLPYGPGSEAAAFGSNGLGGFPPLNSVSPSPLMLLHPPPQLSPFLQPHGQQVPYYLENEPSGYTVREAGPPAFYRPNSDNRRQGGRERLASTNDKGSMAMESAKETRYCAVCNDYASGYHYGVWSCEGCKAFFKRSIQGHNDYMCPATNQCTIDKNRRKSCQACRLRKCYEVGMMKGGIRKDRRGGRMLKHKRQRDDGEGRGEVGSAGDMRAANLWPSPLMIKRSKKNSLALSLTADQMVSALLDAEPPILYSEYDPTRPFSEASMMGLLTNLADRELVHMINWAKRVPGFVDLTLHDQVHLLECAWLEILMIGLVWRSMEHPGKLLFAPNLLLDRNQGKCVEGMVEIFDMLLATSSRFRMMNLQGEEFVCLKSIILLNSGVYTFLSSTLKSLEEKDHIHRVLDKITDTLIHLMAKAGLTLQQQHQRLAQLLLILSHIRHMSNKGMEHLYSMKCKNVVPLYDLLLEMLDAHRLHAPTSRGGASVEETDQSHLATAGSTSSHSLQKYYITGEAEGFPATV
row,SMILES,"activity, negative = inhibition"
1,FC(F)(F)c1cccc(Cl)c1,-20.1% (inactive)
2,Cc1cccc(C(=O)O)c1,-0.776% (inactive)
3,CCN(Cc1ccccc1)c1ccccc1,7.81% (inactive)
4,CC(C)(O)CCC(C)(C)O,-4.15% (inactive)
5,OCCO,20.2% (inactive)
6,CNC(=O)N(c1ccccc1)c1ccccc1,19.4% (inactive)
7,Nc1cccc(S(=O)(=O)O)c1,13.2% (inactive)
8,O=C(O)CCSSCCC(=O)O,-0.641% (inactive)
9,c1ccsc1,-9.03% (inactive)
10,C1COC1,-1.44% (inactive)
11,C[C@@H]1CC2(OC3C[C@@]4(C)C5=CC[C@H]6C(C)(C)C(O[C@@H]7OC[C@@H](O)[C@H](O)[C@H]7O)CC[C@@]67C[C@@]57CC[C@]4(C)C31)OC(O)C1(C)OC21 (stereo partly drawn),-6.92% (inactive)
12,c1ccc2c(c1)ccc1ncccc12,18.5% (inactive)
13,Cc1ccc2cccnc2c1,-8.2% (inactive)
14,O=C(Cl)c1cccc([N+](=O)[O-])c1,-6.69% (inactive)
15,Nc1ccc(Cl)cc1[N+](=O)[O-],29.4% (inactive)
16,CC(C)c1ccccc1,3.43% (inactive)
17,Cc1cccc(C)c1O,1.31% (inactive)
18,ClCCl,13.5% (inactive)
19,NC(=O)c1cccc([N+](=O)[O-])c1,15.3% (inactive)
20,O=[N+]([O-])c1cccc(C(F)(F)F)c1,-14.9% (inactive)

row,SMILES,"activity, negative = inhibition"
1,Nc1cccc([N+](=O)[O-])c1,13.2% (inactive)
2,CCOc1cc(OCC)c(C(C)=O)cc1OCC,17.4% (inactive)
3,COC(=O)CC#N,0.0885% (inactive)
4,CC(=O)Nc1ccc(N)cc1,11.4% (inactive)
5,C1CCC2OC2C1 (stereo not drawn),-5.47% (inactive)
6,O=C1CCCCC1,-7.8% (inactive)
7,OC1CCCC1,-6.18% (inactive)
8,O=C1NC(=O)c2cc([N+](=O)[O-])ccc21,-0.0357% (inactive)
9,BrC(Br)C(Br)Br,13.4% (inactive)
10,CCCCC(=O)N(C)C,13.8% (inactive)
11,CCOc1ccc(NC(C)=O)cc1N,8.52% (inactive)
12,Cc1ccc(N(C)C)cc1,-19.5% (inactive)
13,Nc1ccc(F)cc1F,11.2% (inactive)
14,Nc1cc(S(=O)(=O)O)ccc1O,-18.7% (inactive)
15,CCC(C)(C)C(=O)O,-5.41% (inactive)
16,O=C(Cl)c1c(Cl)cccc1Cl,16% (inactive)
17,Cc1ccc(C)cc1,7.46% (inactive)
18,CCCC(Cl)CCCC(Cl)CCC(Cl)CCC(Cl)CCC(Cl)CCCC(Cl)CCC (stereo not drawn),-9.97% (inactive)
19,Cc1cc(C)cc(N)c1,2.83% (inactive)

# Molecular target: Estrogen receptor (Homo sapiens) (UniProt P03372)
# Experiment: qHTS assay for small molecule agonists of estrogen receptor alpha signaling (AID 588514);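 also: 0% = vehicle only and 100% = reference agonist; nearly all actives have a fitted effect of over 70% in size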
# Settings: ER-alpha-UAS-bla HEK293, beta-lactamase ratio, 18 h; series mostly up to 76.8 µM; activation: at the top concentration
# How it was run: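 Read-out: CCF4 fluorescence from a beta-lactamase reporter in ER-alpha-UAS-bla HEK 293 cells after 18 hrs of compound exposure at 37 C. Normalized to 20 nM 17-beta-estradiol (100%) and DMSO (0%).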
row,SMILES,activation
1,FC(F)(F)c1cccc(Cl)c1,0.36% (inactive)
2,Cc1cccc(C(=O)O)c1,-3.14% (inactive)
3,CCN(Cc1ccccc1)c1ccccc1,9.94% (inactive)
4,CC(C)(O)CCC(C)(C)O,6.77% (inactive)
5,OCCO,-1.32% (inactive)
6,CNC(=O)N(c1ccccc1)c1ccccc1,1.82% (inactive)
7,Nc1cccc(S(=O)(=O)O)c1,-2.7% (inactive)
8,O=C(O)CCSSCCC(=O)O,-3.51% (inactive)
9,c1ccsc1,-1.77% (inactive)
10,C1COC1,1.8% (inactive)
11,C[C@@H]1CC2(OC3C[C@@]4(C)C5=CC[C@H]6C(C)(C)C(O[C@@H]7OC[C@@H](O)[C@H](O)[C@H]7O)CC[C@@]67C[C@@]57CC[C@]4(C)C31)OC(O)C1(C)OC21 (stereo partly drawn),-8.06% (inactive)
12,c1ccc2c(c1)ccc1ncccc12,5.18% (inactive)
13,Cc1ccc2cccnc2c1,-2.13% (inactive)
14,O=C(Cl)c1cccc([N+](=O)[O-])c1,1.38% (inactive)
15,Nc1ccc(Cl)cc1[N+](=O)[O-],-8.81% (inactive)
16,CC(C)c1ccccc1,-8.82% (inactive)
17,Cc1cccc(C)c1O,-3.28% (inactive)
18,ClCCl,2.06% (inactive)
19,NC(=O)c1cccc([N+](=O)[O-])c1,-3.3% (inactive)
20,O=[N+]([O-])c1cccc(C(F)(F)F)c1,-6.45% (inactive)

row,SMILES,activation
1,Nc1cccc([N+](=O)[O-])c1,-6.51% (inactive)
2,CCOc1cc(OCC)c(C(C)=O)cc1OCC,2.33% (inactive)
3,COC(=O)CC#N,-4.86% (inactive)
4,CC(=O)Nc1ccc(N)cc1,0.512% (inactive)
5,C1CCC2OC2C1 (stereo not drawn),-5.38% (inactive)
6,O=C1CCCCC1,-3.03% (inactive)
7,OC1CCCC1,-2.91% (inactive)
8,O=C1NC(=O)c2cc([N+](=O)[O-])ccc21,0.0326% (inactive)
9,BrC(Br)C(Br)Br,-3.99% (inactive)
10,CCCCC(=O)N(C)C,5.07% (inactive)
11,CCOc1ccc(NC(C)=O)cc1N,-3.06% (inactive)
12,Cc1ccc(N(C)C)cc1,-9.77% (inactive)
13,Nc1ccc(F)cc1F,-4.39% (inactive)
14,Nc1cc(S(=O)(=O)O)ccc1O,-3.37% (inactive)
15,CCC(C)(C)C(=O)O,4.88% (inactive)
16,O=C(Cl)c1c(Cl)cccc1Cl,-2.76% (inactive)
17,Cc1ccc(C)cc1,-5.01% (inactive)
18,CCCC(Cl)CCCC(Cl)CCC(Cl)CCC(Cl)CCC(Cl)CCCC(Cl)CCC (stereo not drawn),9.56% (inactive)
19,Cc1cc(C)cc(N)c1,3.42% (inactive)
